Experiment [1] relates to Human papillomavirus type 1a protein E7 (residues 44-93). The experiment can be described thus: HPV1a E7 fragment binders on microarrays, primary screen, biochemical, small-molecule microarray, residues 44-93, 635 nm fluorescence (AID 1108).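 Also: E7 fragment applied at 1 µg/mL in TBST for 1 h at 4 C; score combines spot fluorescence with its signal to noise ratio.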 The note with it: small-molecule microarray binding, fluorescence 635 nm; higher = more signal.
Experiment [2] is described as follows: modulators of HCV replicon luciferase signal, primary screen, HCV replication inhibitor project, Huh7 cells, luciferase reporter (AID 1109).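 Also: huh7 hepatoma cells harbouring a luciferase neomycin HCV replicon reporter; luciferase luminescence as measure of HCV replicon replication; test concentration not given here.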 Particulars: 48 h, higher = more signal.
In experiment [3] the target is Left-right determination factor 2 (Homo sapiens) (UniProt O00292). The experiment can be described thus: LEFTY2 binders on small-molecule microarrays, primary screen, biochemical, small-molecule microarray, 635 nm fluorescence scan (AID 1110). The note with it: LEFTY2 binding, higher = more signal.
Chain of Left-right determination factor 2 (Homo sapiens) (O00292 whole entry, looked up): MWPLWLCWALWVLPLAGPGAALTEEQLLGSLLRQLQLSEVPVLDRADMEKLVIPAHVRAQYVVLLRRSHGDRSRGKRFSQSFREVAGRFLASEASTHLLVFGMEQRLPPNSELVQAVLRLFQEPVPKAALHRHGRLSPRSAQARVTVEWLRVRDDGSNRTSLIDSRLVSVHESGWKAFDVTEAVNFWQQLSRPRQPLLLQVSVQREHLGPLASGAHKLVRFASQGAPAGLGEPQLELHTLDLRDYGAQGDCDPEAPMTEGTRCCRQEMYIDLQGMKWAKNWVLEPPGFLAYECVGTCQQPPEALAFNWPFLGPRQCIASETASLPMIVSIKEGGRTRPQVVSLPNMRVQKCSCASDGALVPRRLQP
Experiment [4] deals with Calmodulin-1 (Homo sapiens) (UniProt P0DP23). Description: CALM1 binders on microarrays, EGTA buffer, profiling panel, biochemical, small-molecule microarray, Cy5-labelled CALM1 (AID 1111).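 Also: labelled calmodulin applied in Tris saline Tween buffer holding calcium plus EGTA and DTT.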 Particulars: Cy5-CALM1 binding fluorescence, higher = more signal.
The target is the same in experiment [5]. Description: calcium-bound CALM1 binders on microarrays, profiling panel, artefact control for SMM control-protein annotation, biochemical, small-molecule microarray, Cy5-labelled CALM1, plus calcium (AID 1112).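 Also: score merges spot fluorescence with signal to noise from triplicate slides.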 The note with it: Cy5-CALM1 binding fluorescence, higher = more signal.
A short description of experiment [6]: small-molecule microarray binders of probe aWnt5a, primary screen, biochemical, biotinylated probe, 635/667 nm fluorescence (AID 1113).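 Also: score merges 667 nm fluorescence intensity with signal-to-noise per printed feature.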 Particulars: higher = more signal.
Experiment [7] is described as follows: small-molecule microarray binders of probe aShh, primary screen, biochemical, biotinylated probe, 635/667 nm fluorescence (AID 1114).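 Also: probe is biotin-labelled aShh protein from a stem cell growth factor screen; measures binding of labelled protein to compounds printed on the slide; score merges feature fluorescence at 667 nm with signal-to-noise.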 The note with it: higher = more signal.
Experiment [8] in a line: small-molecule microarray binders of probe aNog, primary screen, biochemical, biotinylated probe, 635/667 nm fluorescence (AID 1115).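 Also: probe is biotinylated aNog protein used at 0.15 µg/mL for 1 h at 4 C; z-score combines 667 nm fluorescence of each spot with its signal to noise.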 The note with it: higher = more signal.
The target in experiment [9] is Torsin-1A-interacting protein 1 (Homo sapiens) (UniProt Q5JTV8). Description: LAP1 binders from COS7 cell lysate, primary screen, small-molecule microarray, 635/667 nm fluorescence (AID 1116). Particulars: COS7-hLAP1 lysate binding, 635 nm fluorescence, higher = more signal.
Chain of Torsin-1A-interacting protein 1 (Homo sapiens) (Q5JTV8 whole entry, looked up): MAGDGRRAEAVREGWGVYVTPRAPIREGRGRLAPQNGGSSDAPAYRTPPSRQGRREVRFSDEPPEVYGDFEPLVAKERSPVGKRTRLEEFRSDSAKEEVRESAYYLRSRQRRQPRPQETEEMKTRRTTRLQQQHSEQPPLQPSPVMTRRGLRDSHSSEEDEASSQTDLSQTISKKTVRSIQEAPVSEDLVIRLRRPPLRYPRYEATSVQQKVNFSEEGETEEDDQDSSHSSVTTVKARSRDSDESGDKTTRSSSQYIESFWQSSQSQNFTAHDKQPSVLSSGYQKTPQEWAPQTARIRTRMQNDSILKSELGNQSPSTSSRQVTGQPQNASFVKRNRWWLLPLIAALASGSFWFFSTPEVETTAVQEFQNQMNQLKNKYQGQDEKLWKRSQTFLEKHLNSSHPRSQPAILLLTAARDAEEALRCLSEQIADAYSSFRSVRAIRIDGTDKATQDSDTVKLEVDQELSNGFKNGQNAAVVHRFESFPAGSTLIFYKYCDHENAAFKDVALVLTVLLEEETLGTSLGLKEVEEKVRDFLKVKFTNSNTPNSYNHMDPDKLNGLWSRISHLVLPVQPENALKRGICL
The target in experiment [10] is Alpha-bungarotoxin (Bungarus multicinctus) (UniProt P60615). The experiment can be described thus: alpha-bungarotoxin binders on microarray, profiling panel, artefact control for SMM control protein annotation, biochemical, small-molecule microarray, Alexa647 label, 635/667 nm fluorescence (AID 1117). The note with it: alpha-BTX-A647 binding fluorescence, higher = more signal.
Chain of Alpha-bungarotoxin (Bungarus multicinctus) (P60615 whole entry, looked up): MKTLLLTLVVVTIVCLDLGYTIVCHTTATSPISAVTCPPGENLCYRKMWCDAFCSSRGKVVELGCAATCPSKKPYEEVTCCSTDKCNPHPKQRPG

Turning to `C[C@H]1C2[C@H](Cc3ccccc3)NC(=O)[C@]23C(=O)N[C@H](Cc2ccccc2)C(=O)N[C@@H](Cc2ccccc2)C(=O)NC/C=C\C/C=C/C3[C@@H]2O[C@]12C` (stereo not given in full), the composite z-score is -0.767 in experiment [1]; 0.419 in experiment [3]; -0.297 in [4]; -0.348 in experiment [5]; -0.199 in experiment [6]; -0.0553 in experiment [7]. The composite z-score in experiment [8] was 0.471; in experiment [9], 0.86; in experiment [10], -0.506. Further, in experiment [2], the z-score is -0.204.

`CC(=O)NCCCC[C@@H]1NC(=O)[C@@H]2C[C@H](C(=O)NCCCCCNC(=O)CS)[C@H](c3ccc(O)cc3)N2C1=O`: the composite z-score in experiment [1] was 0.364; in [3], -0.293; in experiment [4] it was -0.592; in experiment [5], 0.503; in experiment [6] it was -0.221; in experiment [7], 0.0284. For the same molecule, the composite z-score was -0.0315 in experiment [8], 0.0502 in experiment [9] and -0.46 in experiment [10]. Further, the z-score in [2] is 1.22.

Consider `CO[C@H]1COC(=O)[C@H](Cc2ccccc2)NC(=O)CC=C[C@@H](C)[C@H](OC)COC(=O)CC=C[C@@H]1C`, for which the composite z-score in experiment [1] was 0.482; in experiment [3], 1.11; in [4] it was -0.0075; in [5], -0.61; in experiment [6], -0.134; in [7], 0.0022. The figures for the composite z-score in experiment [8], in experiment [9] and in [10] were -0.0682, 0.311 and 0.426, respectively. Further, the z-score in experiment [2] was found to be 0.401.

`CN(C)CCCC[C@@H]1NC(=O)[C@@H]2C[C@H](C(=O)O)[C@H](c3ccc(O)cc3)N2C1=O`: the composite z-score was 0.668 in experiment [1]; 1.15 in [3]; -0.0922 in [4]; -0.0146 in experiment [5]; 0.0078 in [6]; -0.138 in experiment [7]. In addition, the figures for the composite z-score in experiment [8], in experiment [9] and in experiment [10] were 0.69, 0.485 and 1.2, respectively. In experiment [2], the z-score is 0.883.

Consider `COc1ccc(CCN2C(=O)[C@@]3(c4ccc([N+](=O)[O-])cc4)CC(=O)N(CC45CC6CC(CC(C6)C4)C5)[C@@H]3c3ccc(CO)cc32)cc1`, for which the composite z-score in [1] was -0.047; in [3], 0.16; in experiment [4], 0.207; in [5], -0.474; in [6], -0.0101; in experiment [7], -0.181. The composite z-score is -0.476 in [8], 0.352 in [9] and 0.119 in [10]. The same molecule yielded a z-score in [2] of -0.673.

With `COc1cc(CO)cc(I)c1O[C@H]1C=C(C(=O)NCCO)C[C@@H](N(CC2CCCCC2)C(=O)c2cc3ccccc3oc2=O)[C@@H]1O`, the composite z-score in experiment [1] was -0.376; in experiment [3], 0.252; in experiment [4] it was 0.0059; in [5], -0.857; in experiment [6] it was -0.185; in experiment [7] it was -0.0904. Besides, the composite z-score is -0.446 in experiment [8], 0.646 in experiment [9] and -0.431 in experiment [10]. In [2], this molecule returned a z-score of 0.806.

As to `CCCC[C@@H]1C[C@H]1[C@@H](NC(=O)c1ccccc1)c1ccccc1C(F)(F)F`, the composite z-score in experiment [1] is 1.38; in experiment [3] it was -0.641; in experiment [4], 1.04; in [5], 1.09; in experiment [6] it was -0.127; in experiment [7], 0.204. Besides, the figures for the composite z-score in experiment [8], in experiment [9] and in [10] were 1.39, 1.06 and 1.61, respectively. The z-score in experiment [2] was -0.696.

Turning to `C[C@@H]1CC[C@H]2C(=O)N3[C@@H](CC[C@@H](C)[C@@H]3c3cccc(N4CCOCC4)c3)C(=O)N2[C@H]1c1cccc(Br)c1`, the composite z-score in experiment [1] is 0.396; in experiment [3] it was 0.458; in [4], 0.361; in [5], -0.0482; in [6] it was -0.0357; in experiment [7], -0.138. Besides, the composite z-score in experiment [8] stood at 0.0205; in experiment [9], 0.868; in [10] it was 1.6. The molecule also returned a z-score in [2] of -1.97.

In the case of `C=CC[C@]1(C(=O)N2CCCCC2)N=C(c2ccc(OCCCO)cc2)O[C@H]1c1ccccc1N=[N+]=[N-]`, the composite z-score stood at 0.796 in experiment [1]; 0.218 in [3]; 2.16 in [4]; 0.994 in experiment [5]; 0.0327 in experiment [6]; 0.195 in [7]. In addition, the results for the composite z-score in experiment [8], in experiment [9] and in experiment [10] were -0.174, 1.85 and 2.28, respectively. Moreover, in experiment [2], the z-score was -0.668.

For `CC(C)(C)OC(=O)CC[C@]1(C(=O)NCCN2CCOCC2)N=C(c2ccc(OCCCO)cc2)O[C@H]1c1ccccc1CN=[N+]=[N-]`, the composite z-score in experiment [1] was 0.309; in experiment [3], 0.0415; in experiment [4], 1.12; in experiment [5], 0.608; in [6], -0.0944; in experiment [7], 0.0469. For the same molecule, the composite z-score in experiment [8] is 0.816; in experiment [9] it was 2.12; in [10], 2.01. In experiment [2], this molecule showed a z-score of -1.77.

Consider `COc1cc2c(cc1OC)CN(C(=O)[C@@H]1[C@H]3C(=O)O[C@H](c4ccccc4)[C@H](c4ccccc4)N3[C@H](c3ccccc3OCCO)[C@@]13C(=O)Nc1ccccc13)CC2`, for which the composite z-score in experiment [1] was 1.01; in experiment [3] it was 0.187; in [4], 0.421; in [5] it was 0.234; in experiment [6], 0.213; in [7], -0.0213. Moreover, the results for the composite z-score in experiment [8], in experiment [9] and in [10] were 0.0101, -0.345 and 2.07, respectively. In experiment [2], the z-score was -2.02.

With `CC(C)C[C@@H]1NC(=O)[C@H]2C[C@@H](C(=O)NCCCCCC[N+](C)(C)C)[C@@H](c3ccc(O)cc3)N2C1=O`, the composite z-score was 0.183 in experiment [1]; -0.29 in [3]; -0.602 in [4]; -0.781 in experiment [5]; -0.229 in [6]; 0.0856 in [7]. For the same molecule, the composite z-score in experiment [8] was -0.169; in [9], 0.418; in experiment [10], -0.111. Moreover, the z-score in experiment [2] was found to be 0.549.

With `C=CCNC(=O)[C@H]1[C@@H]2C(=O)O[C@@H](c3ccccc3)[C@@H](c3ccccc3)N2[C@@H](c2ccccc2OCCO)[C@]12C(=O)N(C(=O)OCCOC)c1ccc(C#CCC(C(=O)OC)C(=O)OC)cc12`, the composite z-score in experiment [1] was -0.29; in experiment [3] it was 0.208; in experiment [4], 1.57; in [5], 0.865; in [6] it was -0.012; in [7], 0.217. Further, the composite z-score came out at 0.419 in [8], 0.926 in [9] and 1.87 in [10]. In [2], this molecule came in with a z-score of -1.22.
